# This is part of a sample that, as a whole, favours compounds with a hit. Of some 79,000 tested, about 15% had one in any assay. Unmarked numbers belong to inactive results. Calls of active or inactive are those of the source. Rule as the data show it: active = growth inhibition above about 70%; inactive = the rest.
# Experiment: NCI Yeast Anticancer Drug Screen. Data for the mec2-1 strain (AID 157)
# Details: S. cerevisiae mec2-1 strain, at 50.0 µM, stronger effect = higher value
# Procedure, shortened: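 Readout is yeast growth inhibition, normalised to vehicle-treated controls, in the mec2-1 strain exposed to compound.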
row,SMILES,growth inhibition
1,CN=C1NS(=O)(=O)c2ccccc21,-6.15%
2,COc1cc(CSc2ccc(O)cc2)cc(OC)c1OC,84.3% (active)
3,CN(C)CCCNc1c2ccccc2nc2cccc([N+](=O)[O-])c12,93% (active)
4,CCCCCCCCCCCCCCCc1ncc(C)[nH]1,99.4% (active)

# Experiment: NCI Yeast Anticancer Drug Screen. Data for the sgs1 mgt1 strain (AID 161);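 also: 0% = growth of cultures given vehicle only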
# Details: S. cerevisiae sgs1 mgt1 strain, at 5.0 µM (retest, dose inferred, filed as 0.5), stronger effect = higher value
# Procedure, shortened: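 Yeast cells carrying a defined DNA-repair defect were exposed to test compounds. Growth inhibition was measured relative to vehicle-treated controls.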
row,SMILES,growth inhibition
1,S=C(Nc1cc(Cl)cc(Cl)c1)SCc1ccccc1,30%
2,CCCOc1cc(C(=O)OCCN(CC)CC)cc(OCCC)c1OCCC,4%
3,C=C1C(=O)[C@@]23CC[C@H]4[C@@](C)(CCC[C@@]4(C)C(=O)OC)[C@@H]2CC[C@]1(O)C3,83% (active)
4,CCCSc1ncnc2nc(C)[nH]c12,-2%
5,O=C1C=CC(=O)N1CCCCCCN1C(=O)C=CC1=O,32%
6,CCOC(=O)c1[nH]c2c([N+](=O)[O-])cccc2c1[N+](=O)[O-],-3%
7,CSC(=S)/C(=C/Nc1ncccn1)c1ccccc1,-3%
8,N#CNc1nc(N)c(-c2ccc(Cl)cc2)c(C(=O)Nc2ccc(Cl)c(Cl)c2)n1,-2%
9,COc1ccc2c(c1)c(=O)c1c(NCCN(C)C)ccc3nnn2c31,6%
10,CCC[CH2][Sn]([S][Sn]([CH2]CCC)([c]1ccccc1)[c]1ccccc1)([c]1ccccc1)[c]1ccccc1,99% (active)
11,CCC1=CCC2C(=O)c3cc4ccccc4cc3C(=O)C2C1 (configuration not stated),9%
12,Cc1ccccc1NC(=O)C1C(=O)N(c2ccccc2C)C(=O)/C1=N/O (configuration not stated),-4%
13,CCCCc1[nH]ccc2c(C)c3nc4ccccc4c3cc12,-14%
14,O=C(O)C(Br)C(Br)C(=O)Nc1ccc(Cl)c(Cl)c1 (configuration not stated),85% (active)
15,Cc1cc(C)c2c(c1)sc1nncn12,53%
16,CC(=O)C(C=O)C(C)=O.CC(=O)CC(C)=O.CC(=O)CC(C)=O.[Ru],16%
17,COc1ccc(NC(=O)CCC(=O)C(C)C(=O)c2ccccc2)cc1 (configuration not stated),14%
18,CCCCCCCCCCCCCC(=O)CC(=O)c1c(O)cccc1O,7%
19,Cc1ccc(NC(=S)SCc2ccco2)cc1Cl,12%
20,Cc1nc(N)nn1C,-3%

row,SMILES,growth inhibition
1,Cc1cccc(O)c(=O)c1,2%
2,O=C1C=CC(=O)N1c1ccc(-c2nc3ccccc3o2)cc1,100% (active)
3,NC1=NC(c2ccccc2)CC(c2cc(Cl)cc(Br)c2O)=N1 (configuration not stated),-1%
4,CCCCCCCCCCCc1ccn[nH]1,9%
5,CC(=O)Oc1c(-c2ccccc2)cc([N+](=O)[O-])cc1[N+](=O)[O-],31%
6,COc1cccc2c1C1c3ccccc3Sc3cccc(c31)O2 (configuration not stated),4%
7,O=C1CC(O)C=C1Nc1ccc(Cl)cc1 (configuration not stated),-6%
8,C=CCNC(=S)N/N=C(/c1ccccn1)C(C)C,-2%
9,CCCCCCCCCCCCCCCC[N+](C)(C)c1ccccc1,99% (active)
10,O=C(NC(OCc1ccccc1)(C(F)(F)F)C(F)(F)F)OCc1ccccc1,-9%
11,Cc1cc2oc3c(ccc(=O)n3C)c(=O)c2c(C)c1Cl,22%
12,COc1cc2c(cc1OC)C(=O)C(C)(c1ccccc1)NC2 (configuration not stated),3%
13,CCC(C)NCCNc1cc(OC)cc2cccnc12 (configuration not stated),7%
14,CN(C)CCCN=c1c2ccccc2n(O)c2ccccc12,-16%
15,N#CCc1ccccc1-c1cccc2ccccc12,-2%
16,CN=C1NS(=O)(=O)c2ccccc21,4%
17,COc1cc(CSc2ccc(O)cc2)cc(OC)c1OC,-24%
18,CN(C)CCCNc1c2ccccc2nc2cccc([N+](=O)[O-])c12,95% (active)
19,CCCCCCCCCCCCCCCc1ncc(C)[nH]1,91% (active)

# Same assay, conditions: S. cerevisiae sgs1 mgt1 strain, at 50.0 µM (retest, dose inferred, filed as 5.0), stronger effect = higher value
row,SMILES,growth inhibition
1,S=C(Nc1cc(Cl)cc(Cl)c1)SCc1ccccc1,74% (active)
2,CCCOc1cc(C(=O)OCCN(CC)CC)cc(OCCC)c1OCCC,43%
3,C=C1C(=O)[C@@]23CC[C@H]4[C@@](C)(CCC[C@@]4(C)C(=O)OC)[C@@H]2CC[C@]1(O)C3,99% (active)
4,CCCSc1ncnc2nc(C)[nH]c12,-3%
5,O=C1C=CC(=O)N1CCCCCCN1C(=O)C=CC1=O,99% (active)
6,CCOC(=O)c1[nH]c2c([N+](=O)[O-])cccc2c1[N+](=O)[O-],9%
7,CSC(=S)/C(=C/Nc1ncccn1)c1ccccc1,94% (active)
8,N#CNc1nc(N)c(-c2ccc(Cl)cc2)c(C(=O)Nc2ccc(Cl)c(Cl)c2)n1,4%
9,COc1ccc2c(c1)c(=O)c1c(NCCN(C)C)ccc3nnn2c31,4%
10,CCC[CH2][Sn]([S][Sn]([CH2]CCC)([c]1ccccc1)[c]1ccccc1)([c]1ccccc1)[c]1ccccc1,93% (active)
11,CCC1=CCC2C(=O)c3cc4ccccc4cc3C(=O)C2C1 (configuration not stated),-4%
12,Cc1ccccc1NC(=O)C1C(=O)N(c2ccccc2C)C(=O)/C1=N/O (configuration not stated),-19%
13,CCCCc1[nH]ccc2c(C)c3nc4ccccc4c3cc12,96% (active)
14,O=C(O)C(Br)C(Br)C(=O)Nc1ccc(Cl)c(Cl)c1 (configuration not stated),99% (active)
15,Cc1cc(C)c2c(c1)sc1nncn12,97% (active)
16,CC(=O)C(C=O)C(C)=O.CC(=O)CC(C)=O.CC(=O)CC(C)=O.[Ru],61%
17,COc1ccc(NC(=O)CCC(=O)C(C)C(=O)c2ccccc2)cc1 (configuration not stated),0%
18,CCCCCCCCCCCCCC(=O)CC(=O)c1c(O)cccc1O,-13%
19,Cc1ccc(NC(=S)SCc2ccco2)cc1Cl,99% (active)
20,Cc1nc(N)nn1C,-1%

row,SMILES,growth inhibition
1,Cc1cccc(O)c(=O)c1,98% (active)
2,O=C1C=CC(=O)N1c1ccc(-c2nc3ccccc3o2)cc1,96% (active)
3,NC1=NC(c2ccccc2)CC(c2cc(Cl)cc(Br)c2O)=N1 (configuration not stated),42%
4,CCCCCCCCCCCc1ccn[nH]1,99% (active)
5,CC(=O)Oc1c(-c2ccccc2)cc([N+](=O)[O-])cc1[N+](=O)[O-],88% (active)
6,COc1cccc2c1C1c3ccccc3Sc3cccc(c31)O2 (configuration not stated),3%
7,O=C1CC(O)C=C1Nc1ccc(Cl)cc1 (configuration not stated),4%
8,C=CCNC(=S)N/N=C(/c1ccccn1)C(C)C,80% (active)
9,CCCCCCCCCCCCCCCC[N+](C)(C)c1ccccc1,99% (active)
10,O=C(NC(OCc1ccccc1)(C(F)(F)F)C(F)(F)F)OCc1ccccc1,98% (active)
11,Cc1cc2oc3c(ccc(=O)n3C)c(=O)c2c(C)c1Cl,21%
12,COc1cc2c(cc1OC)C(=O)C(C)(c1ccccc1)NC2 (configuration not stated),-1%
13,CCC(C)NCCNc1cc(OC)cc2cccnc12 (configuration not stated),10%
14,CN(C)CCCN=c1c2ccccc2n(O)c2ccccc12,-3%
15,N#CCc1ccccc1-c1cccc2ccccc12,17%
16,CN=C1NS(=O)(=O)c2ccccc21,-1%
17,COc1cc(CSc2ccc(O)cc2)cc(OC)c1OC,29%
18,CN(C)CCCNc1c2ccccc2nc2cccc([N+](=O)[O-])c12,99% (active)
19,CCCCCCCCCCCCCCCc1ncc(C)[nH]1,99% (active)
